These results are taken from PubChem BioAssay AID720517 (National Center for Advancing Translational Sciences (NCATS), 2013).

Inconclusive results are not listed. Calls of active or inactive are those of the source. The call rests on the fitted dose curve; in most records, active means well fitted activation curve with a large enough effect; inconclusive means small, poorly fitted or top-dose-only effect; inactive means flat fitted curve, though single readings scatter.
Potency means the concentration at half of the fitted maximal effect.

The nature of this assay: qHTS for Inhibitors of Cell Surface uPA Generation: FP59 Counterscreen for Cherry-picked Compounds. On activity (protection from FP59): 0% is about no effect. The settings on record: FP59 anthrax toxin cytotoxicity counterscreen, cells; series mostly up to 115 µM; activity (protection from FP59): at the top concentration. On the technique in general: Quantitative high-throughput screening tests each substance at several concentrations.
For `CCCCN(C(=O)c1cnccn1)c1c(N)n(CCC)c(=O)[nH]c1=O`, the “activity (protection from FP59)” value was -1.49% (inactive).

Take `CC(C)C[C@H]1CN([C@@H](CC(C)C)CN2CCCC2CN2C(=S)NC[C@@H]2Cc2ccc(O)cc2)C(=S)N1CC1CCCCC1` (some centres undefined): the “activity (protection from FP59)” value was 13.2% (inactive).

Regarding `Cc1ccc2c(c1)N(CC(=O)NCCCc1ccccc1)C(=O)c1cccnc1O2`, the “activity (protection from FP59)” value is -1.38% (inactive).

With `CC(C)C1Oc2ccccc2N(CC(=O)NC2CCCCC2)C1=O` (centres undefined), the Potency is 58.5 µM (active).

As to `COC(C[C@H](O)[C@H](C)[C@@H](O)COCc1ccccc1)OC`, the “activity (protection from FP59)” value was -1.17% (inactive).

In the case of `O=S(=O)(NCC(c1cccnc1)N1CCOCC1)c1ccccc1` (centres undefined), the “activity (protection from FP59)” value is -1.32% (inactive).

Consider `CC1CN(C(=O)CCC(=O)NCc2ccccc2)c2ccccc2S1` (centres undefined), for which the “activity (protection from FP59)” value was -1.06% (inactive).

For `O=C(COC(=O)c1ccc2ncsc2c1)NCc1cccc(Cl)c1`, the “activity (protection from FP59)” value was -1.35% (inactive).

Take `COc1ccc(NC(=O)CC(C)CC(=O)NCc2ccccc2)c(OC)c1` (centres undefined): the “activity (protection from FP59)” value is -1.24% (inactive).

For the compound `CCNC(=S)NNC(=O)C(c1ccccc1)c1ccccc1`, the “activity (protection from FP59)” value was -1.4% (inactive).

Turning to `CCN(CC(=O)Nc1c(F)cccc1F)C(=O)c1ccc(-c2ccc(C(C)=O)cc2)o1`, the “activity (protection from FP59)” value is -1.27% (inactive).

Turning to `COc1ccccc1CNC(=O)CCn1c(=O)oc2ccccc21`, the “activity (protection from FP59)” value is -1.54% (inactive).

For `COC(=O)[C@H](CC(C)C)N(Cc1ccccc1)S(=O)(=O)N(Cc1ccc(OC)cc1)[C@@H](CC(C)C)C(=O)OC`, the “activity (protection from FP59)” value was -0.209% (inactive).

`CCCOc1ccc(S(=O)(=O)NNC(=O)c2cc3ccccc3o2)cc1`: the “activity (protection from FP59)” value is -0.614% (inactive).

Regarding `O=C(Cc1ccc(Cl)cc1)NC(=S)Nc1ccccc1O`, the “activity (protection from FP59)” value is 0.767% (inactive).

As to `Cn1c(SCC(=O)NCCc2ccccc2)ncc(C(=O)Nc2ccc(F)cc2)c1=O`, the “activity (protection from FP59)” value is -1.23% (inactive).

Take `CCc1ccc(NC(=O)Cn2cnc([N+](=O)[O-])c2)cc1`: the “activity (protection from FP59)” value was -0.991% (inactive).

As to `O=C(Nc1ccc(Cl)cn1)C1CCCN(c2ncnc3c2nc2n3CCCCC2)C1` (centres undefined), the “activity (protection from FP59)” value was 2.43% (inactive).

Turning to `CCOc1cc(C(=S)N2CCOCC2)ccc1OC(=O)c1cccc(C)c1`, the “activity (protection from FP59)” value is 12.4% (inactive).

In the case of `CCc1ccccc1NC(=O)CN(C)C(=O)CSc1nnc(Nc2cccc(C)c2C)s1`, the “activity (protection from FP59)” value is -0.108% (inactive).

Consider `C[C@@H](CSc1ccccc1)CN1CC[C@H](O)CCC1=O`, for which the “activity (protection from FP59)” value is -1.41% (inactive).

Take `O=C1N[C@@H](Cc2c[nH]c3ccccc23)C(=O)N[C@H]1Cc1ccccc1`: the “activity (protection from FP59)” value is -1.34% (inactive).

With `COc1ccc(N(CN2C(=O)c3ccccc3C2=O)C(=O)C(C)C)cc1`, the “activity (protection from FP59)” value was 0.575% (inactive).

Regarding `COC(=O)C(CCSC)NC(=O)Cn1ncc2c(=O)oc3ccccc3c21` (centres undefined), the “activity (protection from FP59)” value is -1.5% (inactive).

`Cc1cccc(N2C(=O)c3cccc(Oc4ccc(Cl)cc4)c3C2=O)c1`: the “activity (protection from FP59)” value is -0.698% (inactive).

As for `O=C(O)C(Nc1nc(C(F)(F)F)nc2ccccc12)c1ccccc1` (centres undefined), the “activity (protection from FP59)” value is -1.46% (inactive).

As for `Cc1cccc(CNc2ccc(C(CC(N)=O)NC(=O)c3cccc(Br)c3)cc2[N+](=O)[O-])c1` (centres undefined), the “activity (protection from FP59)” value was -1.01% (inactive).

As to `COc1ccc(Cc2nnc(NC(=O)Nc3ccc(F)cc3)s2)cc1`, the “activity (protection from FP59)” value was -0.209% (inactive).

`CC(C)(C)n1ncc2c(=O)n(Cc3ccc(Cl)cc3)cnc21`: the “activity (protection from FP59)” value is 5.53% (inactive).

`CCC(=O)N(Cc1cc2ccc(C)cc2[nH]c1=O)c1ccccc1OC`: the “activity (protection from FP59)” value is -1.32% (inactive).

Consider `Cc1cc(N)n(Cc2ccc(Cl)cc2)n1`, for which the “activity (protection from FP59)” value was -1.26% (inactive).

As to `CCCCNc1c(-c2ccc(-c3cccc(Cl)c3)cc2)nc2ccccn12`, the “activity (protection from FP59)” value is -1.44% (inactive).

`COc1cc(NS(=O)(=O)c2ccc(NC(=S)NC(=O)COc3ccccc3OC)cc2)nc(OC)n1`: the “activity (protection from FP59)” value is 0.183% (inactive).

For `O=C(NCCN1CCOCC1)c1ccccc1Cl`, the “activity (protection from FP59)” value was -1.25% (inactive).

Consider `CC(=O)c1ccc(OCCCCOc2ccc(C(C)=O)cc2)cc1`, for which the “activity (protection from FP59)” value was -1.4% (inactive).

In the case of `COc1ccc(-n2nnnc2SCC(=O)Nc2nnc(C)s2)cc1`, the “activity (protection from FP59)” value was -1.43% (inactive).

Regarding `Cc1cc(C)n(-c2cc(C(=O)O)cc(C(=O)O)c2)n1`, the “activity (protection from FP59)” value was -1.29% (inactive).

Turning to `O=C(COC(=O)C1CC2C=CC1C2)NCc1ccccc1Cl` (centres undefined), the “activity (protection from FP59)” value is -1.11% (inactive).

`COC(=O)c1ccc(N2CCN(c3ccccc3)CC2)c(NC(=O)C2CC2)c1`: the “activity (protection from FP59)” value is -1.64% (inactive).
